Source: PubChem (National Center for Advancing Translational Sciences (NCATS))
Pf Dd2 growth – qHTS Primary assay for Inhibitors of Plasmodium falciparum Dd2 growth in vitro; 120,000 compounds, 4.3% hits; P. falciparum Dd2 growth, SYBR Green, 72 h; Potency, µM (series often up to 28.9 µM), most hits filed as inhibitors; active = well fitted inhibition curve with a large enough effect; also: nearly all actives have a fitted effect of over 65% in size
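Readout: SYBR Green fluorescence, 485 nm excitation, 535 nm emission, after ~16 h lysis at 37C. Before that, Dd2-infected red cells (2.5% hematocrit) grew 72 h with compound, 29 uM top final concentration.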
Numbers stand for hits; – = inactive; [ ] = another dose, or the depositor's remark. Many of the other results were omitted from the sample, so hits are more common in it than they were.

SMILES	Pf Dd2 growth
COc1ccc(C(=O)N2CCN(C(=O)COc3ccc(Br)cc3)CC2)cc1OC	–
O=C(c1ccccc1F)N1CCC2(C1)C(=O)N(c1ccccc1)c1ccccc12 (stereo not drawn)	–
O=C1NCCCCCCN(Cc2cccc(OC(F)(F)F)c2)[C@H]2CCC[C@@H]12	7.1µM
COCCN1C(=O)CC[C@]2(C(=O)NC3CCCCC3)CCCC[C@@H]12	–
Cn1cc(CN2C[C@@H](F)[C@@H](OCc3nc4ccccc4n3C)C2)cn1	–
CN(C)CC1(COc2cccnc2)C[C@@H](O)[C@@H](O)C1 (stereo partly drawn)	–
CC1=C[C@@H](CNC(=O)c2ccccc2)[C@H](C(C)C)C[C@H]1CC(=O)N1CCOCC1	–
C=CCN1CCN(C(=O)[C@@H]2Cc3c[nH]c4cccc(c34)[C@H](CC(C)C)N2)CC1	11µM
CCN1CCCCC12Cc1ccccc1CN(C(=O)Cc1ccc(OC)cc1)C2 (stereo not drawn)	11µM
Cc1cn2nc(C(=O)N3CCC(NC(=O)c4ccccc4)CC3)cc2c(=O)[nH]1	–
Cn1cccc1CN1CC[C@@H]2C(=O)NCCCCCCN(Cc3ccncc3)[C@@H]2C1	6.3µM
COC1C(=O)N(C2CCN(S(=O)(=O)c3cccs3)CC2)C12CCOCC2 (stereo not drawn)	–
Cc1ccc(C(=O)NC[C@H]2C[C@@H]3CCN2C[C@@H]3c2cc(-c3ccccc3Br)nc(C)n2)cc1	–
Cc1noc(-c2nc(-c3ccc(OC(C)C)cc3)no2)n1	–
CC[C@H]1CN2CC[C@H]1C[C@@H]2CN(Cc1ccc(SC)cc1)Cc1ccc(SC)cc1	3.5µM
Cn1cc(S(=O)(=O)c2ccccc2)c(=O)c2cc(F)c(N3CCCCC3)cc21	–
COc1ccc(O)cc1CN1CCC2(CCNCC2)C1	–
COCCNc1ncc(-c2ccccc2)c2c1OCC2	–
Cc1nc(-c2c3n(c(=O)n(Cc4ccccc4Cl)c2=O)CCCCC3)no1	–
O=C(CCC1CCCC1)N1CCCCCC1c1nc(-c2ccncc2)no1 (stereo not drawn)	–
COc1cccc(CN2CC[C@@H]3C(=O)NCCCCCCN(Cc4ccncc4)[C@@H]3C2)n1	4µM
CCc1ccccc1-n1nc(-c2c(C)nc3scc(CC(=O)NCCC(C)C)n3c2=O)cc1C	–
Cn1cc(S(=O)(=O)c2cccc(Cl)c2)c(=O)c2cc(F)c(N3CCCCCC3)cc21	–
CCN(C(=O)C1CCN(S(=O)(=O)c2cc(Br)cc3c2N(C(C)=O)CC3)CC1)c1cccc(C)c1	5µM
O=C(c1ccccc1OCC1CCCN(C2CCC2)C1)N1CCCCC1 (stereo not drawn)	–
SMILES	Pf Dd2 growth
COc1cccc(-c2ncc(CNC(=O)[C@H]3CC[C@@H](N)C3)s2)c1	–
CC(C)NC(=O)NC[C@H]1C[C@@H]2CCN1C[C@@H]2c1cc(-c2ccc3ccccc3c2)nn1C	6.31µM
Cc1cc(C(=O)N2CCOC[C@H](Oc3cccnc3)C2)c(C(F)(F)F)o1	–
CC(C)(C)OC(=O)N1CCC(c2c(C(=O)NCCN3CCOCC3)cnn2-c2cccc(Cl)c2)CC1	10µM
CN(Cc1ccccc1)C(=O)C[C@@H]1O[C@H](CNCc2ccc(F)cc2)[C@@H](O)[C@H]1O	–
Cc1ccc2c(-c3ccc(NC4CC4)nn3)cccc2n1	–
O=C(O)CC[C@@H]1CN(Cc2cc(=O)[nH]c(=O)[nH]2)CC[C@@H]1N1CCOCC1	–
O=C(c1ccc(C(F)(F)F)cc1)N1CCC2(C1)C(=O)N(c1ccccc1)c1ccccc12 (stereo not drawn)	10µM
Clc1ccc2nc(-c3ccc(Br)o3)c(Nc3ccc4c(c3)OCCO4)n2c1	–
CCN(C1CCOCC1)C1CN(C(=O)c2c(C)noc2C)C1	–
COCC(=O)N1CCc2nc(C3CC3)nc(-c3ccc(Cl)cc3)c2C1	–
Cc1cccc(NC(=O)CSc2nc3ccc(NC(=O)CCc4ccccc4)cc3s2)c1	–
O=C(Nc1ccc(Br)cc1F)N1CC=C(c2c[nH]c3ccccc23)CC1	–
C[C@@H](NS(=O)(=O)c1ccccc1)c1onc(-c2cccnc2)c1C(=O)O	–
Cc1nc(-c2ccccc2)cc([C@H]2CN3CC[C@H]2C[C@@H]3CNC(=O)N2CCOCC2)n1	–
O=C1NCCCCCCN(Cc2ccncc2)[C@@H]2CN(S(=O)(=O)c3ccccc3)CC[C@H]12	10µM
COc1ccc(-c2cc([C@H]3CN4CC[C@H]3C[C@@H]4CN)nc(C)n2)cc1OC	11.2µM
OCCC1CN(Cc2nc3ccccc3s2)CCN1Cc1ccc(F)c(F)c1 (stereo not drawn)	–
COC[C@@H]1CN(Cc2ccc3c(c2)CCO3)C[C@H]1C(=O)N(C)C	–
COc1cc(NC(=O)N[C@H]2CO[C@H]3[C@@H]2OC[C@H]3OC(=O)Nc2cccc(C(C)=O)c2)cc(OC)c1	–
CCCS(=O)(=O)N1C[C@@H](Oc2cccnc2)C[C@@H]1C(=O)N1CCOCC1	–
Cc1cnc(CCNC(=O)Nc2ccc3c(c2)OCCO3)n1Cc1ccc(F)cc1	–
Fc1ccc(CN2CCOC[C@H]2c2ncc(-c3ccc(F)cc3)[nH]2)cc1	–
COc1ccc(-c2nn(C)c3sc(C(=O)Nc4cc(OC)c(OC)c(OC)c4)cc23)cc1OC	11.2µM
CC1(CCCCN2CCOCC2)COc2ccc(C(=O)Nc3ccc(Cl)cc3)cc2N1 (stereo not drawn)	–
SMILES	Pf Dd2 growth
Cc1ccc(S(=O)(=O)NC[C@H]2OC[C@@H](NC3CCN(C)CC3)[C@@H]2O)cc1	–
Cc1nc(-c2ccc(N(C)C)cc2)cc([C@H]2CN3CC[C@H]2C[C@@H]3CNC(=O)c2ccccc2)n1	3.16µM
Cc1ccc([S+](=O)([O-])N2CCC(c3nn(-c4ccccc4)c(=O)[nH]3)CC2)cc1	–
COc1ccc(CNC[C@H]2C[C@@H]3CCN2C[C@@H]3c2cc(-c3ccc(F)cc3)nn2C)cc1	13µM
COc1ccc(-c2cc([C@H]3CN4CC[C@H]3C[C@@H]4CNC(=O)c3ccc(C)cc3)n(C)n2)cc1OC	–
COc1cc(OC)c(C2C=C(c3ccc(C)cc3)Nc3c(C(=O)Nc4ccccc4)cnn32)cc1OC (stereo not drawn)	10µM
Cc1cccc(-c2nc(Cn3c(SCc4cccc(C(F)(F)F)c4)nc4ccncc43)c(C)o2)c1	–
CC(C)(C)OC(=O)N1CCC(c2c(C(=O)NCc3ccccc3)cnn2-c2ccccc2)CC1	–
Cc1nc(-c2ccccc2Br)cc([C@H]2CN3CC[C@H]2C[C@@H]3CNC(=O)NC2CCCCC2)n1	–
COc1ccc(CC(=O)NCCc2csc(-c3ccc(Cl)cc3)n2)cc1	–
CN1CCCC2(CCN(c3nc4c(cc3C(N)=O)CCC4)C2)C1=O (stereo not drawn)	–
CCN(CC)C(=O)C1CCN(S(=O)(=O)c2ccc3c(c2)CCCN3C(C)=O)CC1	–
c1ccc(CN2CCC(Cc3nncn3-c3ccccc3)C2)cc1 (stereo not drawn)	–
CC(C)Cc1cc(CNC(=O)C(c2ccccc2F)N(C)C)on1 (stereo not drawn)	–
COc1ccc(C2C=C(c3ccc(C)cc3)Nc3c(C(=O)Nc4ccccc4)cnn32)cc1 (stereo not drawn)	8.9µM
COc1ccc(-c2cc([C@H]3CN4CC[C@H]3C[C@@H]4CNC(=O)C(C)(C)C)n(C)n2)cc1OC	–
C=CCn1cc2c3c(cccc31)[C@H](CC(C)C)N[C@H](C(=O)NCc1ccc(OC)cc1)C2	–
